Out of some 48,000 compounds screened, about 13,000 (27%) showed an effect of 50% or more. The list shows a part of the results.
The compounds below were run on Wolbachia pipientis (assay: Anti-Wolbachia Cell-Based Screen). Conditions: 5 µM.
Assay type: functional
Parameters: scale not given: in the data most compounds retested in dose-response had high values

SMILES	Percent Effect
CC(CCc1ccccc1)NC(=O)CNCCCN(C)C.O=C(O)C(=O)O (stereo not drawn)	-3.27%
Cc1cc(NCC(=O)N(C)Cc2cccs2)c(C(N)=O)cc1F	8.297%
CCOC1COC2(CCN(S(=O)(=O)c3ccc(F)cc3)CC2)C1 (stereo not drawn)	-48.73%
COCc1nc2n(n1)CCCC2Nc1nc(C)ns1 (stereo not drawn)	-20.01%
COCC(=O)N1CCN(C(C)c2ncc(-c3ccccc3)o2)CC1 (stereo not drawn)	108.5%
O=C(NCc1ccncc1)N(Cc1ccc(F)cc1F)C1CC1	-2.267%
Cc1noc(C)c1CNC[C@@]1(COc2cccnc2)C[C@@H](O)[C@@H](O)C1.Cl.Cl	-8.065%
COC(=O)CC1c2cccnc2C(=O)N1Cc1ccccc1 (stereo not drawn)	107.1%
CCc1cccc(N2CCC(NC(=O)c3ccc(=O)[nH]n3)CC2)c1	3.328%
COc1ccccc1-c1cc(NC(=O)COCC2CC2)[nH]n1	4.73%
COc1cccc(/C=C/CCN2CCCN(C(C)=O)CC2)c1	3.012%
CC(C)c1nnc2n1CCN(C(=O)CN(C)Cc1ccccc1)C2	95.98%
Cc1cccc(-c2c[nH]c(C3CCCN3C(=O)Cn3cc(C)cn3)n2)c1 (stereo not drawn)	-5.472%
CC(C)NC(=O)CN(C)C(=O)c1c(Br)c2ccccc2n1C	-8.15%
CN(CCC#N)C(=O)CN1CCCN(Cc2noc(C3CC3)n2)CC1	-26.77%
COCC1CC2(CCN(C(C)=O)CC2)CN1Cc1csc(C)n1.O=C(O)C(F)(F)F (stereo not drawn)	-9.248%
CC(O)c1cccc(N2CCC3(CCC(=O)N(CC(N)=O)C3)CC2)n1 (stereo not drawn)	-13.92%

SMILES	Percent Effect
CCn1c(CN(C)C(=O)c2ccc(O)nc2)nc2ccccc21	-29.68%
c1cncc(-c2nnc([C@H]3CCN(CC4CC4)C3)o2)c1	10.36%
CS(=O)(=O)NC(=O)CCc1cccc(OC2CCCC2)c1	2.726%
Cc1n[nH]c(C)c1CCCNCc1cn(CCC(N)=O)c2ccccc12	-2.861%
Cc1nc(C)c(C(=O)N2CCCC2c2nnc3n2CCCCC3)s1 (stereo not drawn)	13.74%
O=C(NCCCn1cccn1)C1CCC(=O)N(Cc2ccccc2F)C1 (stereo not drawn)	-2.925%
CCCn1c(C)c(CC(=O)NC)c2c1CC(C)(C)CC2=O	-16.12%
COc1cccc(CC(=O)N2CCC(Cc3nnc(SC)n3C)CC2)c1	13.49%
c1ccc2c(c1)COC1(CCCC1)N2	105.5%
CCOc1ccc(CN2C(=O)CC(C)(C(C)C)C2=O)nc1 (stereo not drawn)	-23.31%
O=C1CC[C@H](C(=O)N(CCc2ccccc2)C2CCOC2)N1 (stereo partly drawn)	-17.91%
CC(=O)N1CCO[C@@H]2CN(S(=O)(=O)c3ccccc3F)C[C@@H]2C1	-1.494%
CCc1nnc2n1CCN(C(=O)c1cc3c(F)cccc3[nH]1)C2	92%
O=C1Nc2ccccc2CC12CCCN2Cc1ccc(F)cc1 (stereo not drawn)	106.5%
Cn1cc(CN2CCOC[C@H]2c2nc(C(C)(C)C)co2)c2ccccc21	-4.393%
CNc1cc(C(=O)NCCC2=CSC3=NCCCN23)ccn1	99.62%
